# Experimental data published in PMC7862700, “An all-to-all approach to the identification of sequence-specific readers for epigenetic DNA modifications on cytosine”.
# How the values were obtained:
# Assay in all cases: DAPPL (digital affinity profiling via proximity ligation, sequencing); 10 mM Tris-HCl pH 7.5, 50 mM NaCl, 1 mM DTT, 4% glycerol, room temperature, 30 min; GST-TFs on glutathione beads, 16-mer random dsDNA library, 0.1% formaldehyde crosslink after washing; high values mean tight binding
# [1] = target: T1, FLI1 (Homo sapiens, UniProt Q01543 1-452); conditions: protein: recombinant; tags: N-terminal GST; dsDNA, one strand shown
# T1 sequence: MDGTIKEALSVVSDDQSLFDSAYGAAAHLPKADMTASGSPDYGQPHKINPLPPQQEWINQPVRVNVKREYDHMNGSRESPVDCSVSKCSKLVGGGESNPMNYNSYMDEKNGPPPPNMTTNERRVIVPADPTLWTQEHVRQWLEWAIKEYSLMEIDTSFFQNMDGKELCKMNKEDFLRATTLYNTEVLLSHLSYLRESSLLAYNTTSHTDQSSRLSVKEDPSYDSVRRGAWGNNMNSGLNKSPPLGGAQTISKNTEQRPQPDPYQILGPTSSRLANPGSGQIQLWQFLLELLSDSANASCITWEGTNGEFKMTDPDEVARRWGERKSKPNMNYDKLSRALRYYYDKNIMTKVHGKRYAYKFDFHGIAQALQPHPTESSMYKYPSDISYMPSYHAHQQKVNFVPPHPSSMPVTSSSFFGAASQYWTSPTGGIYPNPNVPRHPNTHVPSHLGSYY
# Outline: (§1)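 After expression in yeast as GST fusions, human transcription factors were bound to glutathione beads, DNA-barcoded and mixed with a tag-only sample. The pools were incubated with 200 nmole of a 16-mer random double-stranded DNA library in Tris/NaCl/DTT/glycerol buffer (30 min, room temperature), washed and crosslinked with 0.1% formaldehyde. Proximity ligation with BsaI/T4 ligase ran for 1 h at 37 °C, before PCR amplification and sequencing on an Illumina NextSeq500. Binding signal is a hexamer's read frequency for a factor divided by its frequency for the tag-only sample.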
# [2] = target: T2, ELK1 (Homo sapiens, UniProt P19419 1-428); conditions: protein: recombinant; tags: N-terminal GST; dsDNA, one strand shown
# T2 sequence: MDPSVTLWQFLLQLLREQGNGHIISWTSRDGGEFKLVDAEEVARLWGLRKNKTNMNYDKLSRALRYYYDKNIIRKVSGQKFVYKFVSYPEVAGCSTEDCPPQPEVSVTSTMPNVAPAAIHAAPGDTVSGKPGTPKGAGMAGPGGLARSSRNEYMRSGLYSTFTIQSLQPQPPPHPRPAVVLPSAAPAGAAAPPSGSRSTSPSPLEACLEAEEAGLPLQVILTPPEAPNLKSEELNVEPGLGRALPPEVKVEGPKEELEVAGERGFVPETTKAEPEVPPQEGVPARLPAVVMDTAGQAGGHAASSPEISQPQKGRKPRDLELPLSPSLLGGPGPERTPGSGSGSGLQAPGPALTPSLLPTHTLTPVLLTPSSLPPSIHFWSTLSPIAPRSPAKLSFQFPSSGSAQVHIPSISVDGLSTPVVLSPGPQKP
# Outline: as §1
# [3] = target: T3, GABPA (Homo sapiens, UniProt Q06546 1-454); conditions: protein: recombinant; tags: N-terminal GST; dsDNA, one strand shown
# T3 sequence: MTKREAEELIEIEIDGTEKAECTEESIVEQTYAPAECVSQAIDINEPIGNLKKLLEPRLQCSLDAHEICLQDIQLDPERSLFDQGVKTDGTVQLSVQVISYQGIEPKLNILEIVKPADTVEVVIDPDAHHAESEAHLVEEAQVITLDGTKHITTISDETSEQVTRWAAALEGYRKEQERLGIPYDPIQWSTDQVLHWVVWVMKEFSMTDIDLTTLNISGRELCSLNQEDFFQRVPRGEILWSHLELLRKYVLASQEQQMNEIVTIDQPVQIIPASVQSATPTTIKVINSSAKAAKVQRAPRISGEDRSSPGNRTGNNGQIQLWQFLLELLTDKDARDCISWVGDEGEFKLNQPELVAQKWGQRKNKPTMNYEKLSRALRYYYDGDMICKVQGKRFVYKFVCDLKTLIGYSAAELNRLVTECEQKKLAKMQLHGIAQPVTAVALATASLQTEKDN
# Outline: as §1
# [4] = target: T4, ERG (Homo sapiens, UniProt P11308 1-479); conditions: protein: recombinant; tags: N-terminal GST; dsDNA, one strand shown
# T4 sequence: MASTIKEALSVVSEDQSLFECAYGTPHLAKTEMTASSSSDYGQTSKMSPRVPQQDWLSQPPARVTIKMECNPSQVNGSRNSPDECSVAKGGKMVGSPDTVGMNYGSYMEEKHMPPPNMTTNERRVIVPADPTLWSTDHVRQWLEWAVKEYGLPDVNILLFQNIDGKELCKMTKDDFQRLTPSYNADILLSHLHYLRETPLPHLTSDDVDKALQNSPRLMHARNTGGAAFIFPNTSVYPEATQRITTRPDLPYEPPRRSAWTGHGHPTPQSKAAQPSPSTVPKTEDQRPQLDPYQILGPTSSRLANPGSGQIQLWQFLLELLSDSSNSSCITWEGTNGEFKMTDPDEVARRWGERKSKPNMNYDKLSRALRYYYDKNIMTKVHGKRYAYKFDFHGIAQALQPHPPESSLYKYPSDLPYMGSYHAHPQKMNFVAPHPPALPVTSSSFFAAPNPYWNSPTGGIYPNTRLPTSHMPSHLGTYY
# Outline: as §1
# [5] = target: ELF1 (Homo sapiens, UniProt P32519 1-619); conditions: protein: recombinant; tags: N-terminal GST; dsDNA, one strand shown
# Chain of ELF1 (P32519 whole entry): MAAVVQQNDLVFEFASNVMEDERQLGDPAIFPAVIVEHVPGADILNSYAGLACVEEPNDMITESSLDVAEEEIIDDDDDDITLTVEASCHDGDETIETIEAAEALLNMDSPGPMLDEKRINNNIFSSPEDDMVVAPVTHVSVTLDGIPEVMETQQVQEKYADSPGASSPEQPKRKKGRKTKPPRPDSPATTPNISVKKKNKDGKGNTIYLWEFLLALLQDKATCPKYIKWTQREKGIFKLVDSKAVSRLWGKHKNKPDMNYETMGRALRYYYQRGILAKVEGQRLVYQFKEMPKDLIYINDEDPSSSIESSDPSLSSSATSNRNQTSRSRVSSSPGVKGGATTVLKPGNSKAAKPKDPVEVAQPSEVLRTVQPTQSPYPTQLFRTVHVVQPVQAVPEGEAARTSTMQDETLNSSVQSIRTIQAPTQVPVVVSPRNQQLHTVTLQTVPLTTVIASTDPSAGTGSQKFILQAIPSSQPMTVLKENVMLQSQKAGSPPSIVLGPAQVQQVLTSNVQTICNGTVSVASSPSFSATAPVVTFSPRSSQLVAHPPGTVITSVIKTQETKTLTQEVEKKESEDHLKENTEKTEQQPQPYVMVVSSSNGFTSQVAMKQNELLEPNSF
# Outline: as §1
# [6] = target: T5, EHF (Homo sapiens, UniProt Q9NZC4 1-300); conditions: protein: recombinant; tags: N-terminal GST; dsDNA, one strand shown
# T5 sequence: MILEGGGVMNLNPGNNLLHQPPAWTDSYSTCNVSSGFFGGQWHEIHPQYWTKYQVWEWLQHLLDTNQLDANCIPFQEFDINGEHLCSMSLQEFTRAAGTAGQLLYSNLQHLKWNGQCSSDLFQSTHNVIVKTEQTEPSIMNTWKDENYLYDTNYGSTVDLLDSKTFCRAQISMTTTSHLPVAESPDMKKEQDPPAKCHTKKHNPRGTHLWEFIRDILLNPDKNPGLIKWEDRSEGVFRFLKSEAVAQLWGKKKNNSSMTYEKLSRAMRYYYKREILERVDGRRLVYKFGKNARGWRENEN
# Outline: as §1
# [7] = target: SPI1 (Homo sapiens, UniProt P17947 1-270); conditions: protein: recombinant; tags: N-terminal GST; dsDNA, one strand shown
# Outline: as §1
# [8] = target: SPIB (Homo sapiens, UniProt Q01892 1-262); conditions: protein: recombinant; tags: N-terminal GST; dsDNA, one strand shown
# Chain of SPIB (Q01892 whole entry): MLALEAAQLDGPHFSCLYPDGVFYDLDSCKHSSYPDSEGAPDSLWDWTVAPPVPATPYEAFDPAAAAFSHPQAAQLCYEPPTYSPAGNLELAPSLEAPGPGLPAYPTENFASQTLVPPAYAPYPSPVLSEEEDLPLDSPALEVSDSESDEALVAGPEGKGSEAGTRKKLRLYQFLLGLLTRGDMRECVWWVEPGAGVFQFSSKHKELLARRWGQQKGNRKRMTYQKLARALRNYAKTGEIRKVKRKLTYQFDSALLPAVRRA
# Outline: as §1
# [9] = target: T6, ELK3 (Homo sapiens, UniProt P41970 1-407); conditions: protein: recombinant; tags: N-terminal GST; dsDNA, one strand shown
# T6 sequence: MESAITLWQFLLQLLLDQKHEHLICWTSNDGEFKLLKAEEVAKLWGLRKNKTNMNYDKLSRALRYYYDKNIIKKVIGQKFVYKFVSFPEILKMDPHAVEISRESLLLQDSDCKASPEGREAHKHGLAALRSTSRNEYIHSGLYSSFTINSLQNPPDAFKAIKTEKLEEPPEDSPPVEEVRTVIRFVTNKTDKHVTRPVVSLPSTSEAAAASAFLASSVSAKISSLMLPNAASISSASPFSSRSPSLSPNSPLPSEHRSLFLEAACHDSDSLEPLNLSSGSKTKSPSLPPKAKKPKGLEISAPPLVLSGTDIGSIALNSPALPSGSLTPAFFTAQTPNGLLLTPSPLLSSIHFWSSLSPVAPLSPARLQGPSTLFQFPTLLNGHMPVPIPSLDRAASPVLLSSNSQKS
# Outline: as §1
# [10] = target: T7, FEV (Homo sapiens, UniProt Q99581 1-238); conditions: protein: recombinant; tags: N-terminal GST; dsDNA, one strand shown
# T7 sequence: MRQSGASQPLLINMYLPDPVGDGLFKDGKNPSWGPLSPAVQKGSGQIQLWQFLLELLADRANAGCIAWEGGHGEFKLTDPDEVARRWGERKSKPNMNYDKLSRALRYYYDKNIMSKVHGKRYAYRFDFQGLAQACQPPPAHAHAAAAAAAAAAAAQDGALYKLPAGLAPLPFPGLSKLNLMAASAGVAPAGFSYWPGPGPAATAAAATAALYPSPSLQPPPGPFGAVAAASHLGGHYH
# Outline: as §1
# [11] = target: ETV5 (Homo sapiens, UniProt P41161 1-510); conditions: protein: recombinant; tags: N-terminal GST; dsDNA, one strand shown
# Chain of ETV5 (P41161 whole entry): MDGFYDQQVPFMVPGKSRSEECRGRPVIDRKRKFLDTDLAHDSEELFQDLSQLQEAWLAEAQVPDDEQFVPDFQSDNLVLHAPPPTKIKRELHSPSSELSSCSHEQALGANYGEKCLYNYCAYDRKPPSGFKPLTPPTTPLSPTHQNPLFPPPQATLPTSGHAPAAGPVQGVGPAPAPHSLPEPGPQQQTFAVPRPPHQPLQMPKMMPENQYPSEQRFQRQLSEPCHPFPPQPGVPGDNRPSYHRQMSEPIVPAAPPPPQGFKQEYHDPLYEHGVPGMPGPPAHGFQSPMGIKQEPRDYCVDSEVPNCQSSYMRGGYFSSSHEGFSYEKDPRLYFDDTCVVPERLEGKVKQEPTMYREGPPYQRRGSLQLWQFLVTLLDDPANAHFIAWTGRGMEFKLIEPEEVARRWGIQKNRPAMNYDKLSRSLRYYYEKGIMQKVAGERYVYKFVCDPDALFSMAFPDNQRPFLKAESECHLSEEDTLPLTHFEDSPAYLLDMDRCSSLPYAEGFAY
# Outline: as §1
# [12] = target: HSF1 (Homo sapiens, UniProt Q00613 1-529); conditions: protein: recombinant; tags: N-terminal GST; chain copies: 3; dsDNA, one strand shown
# Chain of HSF1 (Q00613 whole entry): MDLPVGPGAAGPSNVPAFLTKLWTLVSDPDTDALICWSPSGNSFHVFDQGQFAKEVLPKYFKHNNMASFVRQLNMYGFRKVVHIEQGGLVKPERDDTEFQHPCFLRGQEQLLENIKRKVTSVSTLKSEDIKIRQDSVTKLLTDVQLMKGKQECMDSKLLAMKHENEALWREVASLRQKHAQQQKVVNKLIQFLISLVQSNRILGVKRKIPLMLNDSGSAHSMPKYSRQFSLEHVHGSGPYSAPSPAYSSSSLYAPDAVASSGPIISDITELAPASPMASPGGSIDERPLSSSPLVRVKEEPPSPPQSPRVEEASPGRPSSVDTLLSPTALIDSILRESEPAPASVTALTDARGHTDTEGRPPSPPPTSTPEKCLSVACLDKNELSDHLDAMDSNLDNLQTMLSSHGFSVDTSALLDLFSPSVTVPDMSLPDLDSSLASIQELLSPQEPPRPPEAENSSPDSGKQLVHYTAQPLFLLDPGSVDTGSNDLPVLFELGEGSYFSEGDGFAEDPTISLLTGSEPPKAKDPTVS
# Outline: as §1
# [13] = target: T8, SPIC (Homo sapiens, UniProt Q8N5J4 1-248); conditions: protein: recombinant; tags: N-terminal GST; dsDNA, one strand shown
# T8 sequence: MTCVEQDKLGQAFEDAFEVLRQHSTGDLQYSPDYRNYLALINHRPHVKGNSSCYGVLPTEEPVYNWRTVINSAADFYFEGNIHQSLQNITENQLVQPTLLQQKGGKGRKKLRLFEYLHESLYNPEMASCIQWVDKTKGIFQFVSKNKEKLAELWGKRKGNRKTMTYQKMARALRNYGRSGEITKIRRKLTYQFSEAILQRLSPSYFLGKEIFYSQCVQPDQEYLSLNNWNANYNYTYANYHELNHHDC
# Outline: as §1
# [14] = target: ELF4 (Homo sapiens, UniProt Q99607 1-663); conditions: protein: recombinant; tags: N-terminal GST; dsDNA, one strand shown
# Chain of ELF4 (Q99607 whole entry): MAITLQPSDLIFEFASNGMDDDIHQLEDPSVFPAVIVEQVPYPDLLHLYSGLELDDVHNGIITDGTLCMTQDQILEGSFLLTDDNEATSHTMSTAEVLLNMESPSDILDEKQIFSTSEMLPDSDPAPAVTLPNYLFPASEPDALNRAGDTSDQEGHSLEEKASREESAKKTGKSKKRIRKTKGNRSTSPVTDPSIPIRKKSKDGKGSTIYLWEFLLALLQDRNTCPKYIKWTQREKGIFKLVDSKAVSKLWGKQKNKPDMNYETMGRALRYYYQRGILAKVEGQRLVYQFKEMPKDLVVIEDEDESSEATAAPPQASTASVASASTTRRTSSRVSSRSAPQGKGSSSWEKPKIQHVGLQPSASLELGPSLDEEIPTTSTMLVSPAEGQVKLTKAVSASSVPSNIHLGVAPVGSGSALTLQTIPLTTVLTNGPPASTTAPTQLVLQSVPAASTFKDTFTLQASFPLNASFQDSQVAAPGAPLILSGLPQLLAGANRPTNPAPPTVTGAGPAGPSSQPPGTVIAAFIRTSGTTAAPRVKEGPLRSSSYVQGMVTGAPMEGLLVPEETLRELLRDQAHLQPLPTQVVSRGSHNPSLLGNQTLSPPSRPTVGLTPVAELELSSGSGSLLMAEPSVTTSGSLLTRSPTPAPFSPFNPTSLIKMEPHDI
# Outline: as §1
# [15] = target: T9, ELK4 (Homo sapiens, UniProt P28324-2 1-405); conditions: protein: recombinant; tags: N-terminal GST; dsDNA, one strand shown
# T9 sequence: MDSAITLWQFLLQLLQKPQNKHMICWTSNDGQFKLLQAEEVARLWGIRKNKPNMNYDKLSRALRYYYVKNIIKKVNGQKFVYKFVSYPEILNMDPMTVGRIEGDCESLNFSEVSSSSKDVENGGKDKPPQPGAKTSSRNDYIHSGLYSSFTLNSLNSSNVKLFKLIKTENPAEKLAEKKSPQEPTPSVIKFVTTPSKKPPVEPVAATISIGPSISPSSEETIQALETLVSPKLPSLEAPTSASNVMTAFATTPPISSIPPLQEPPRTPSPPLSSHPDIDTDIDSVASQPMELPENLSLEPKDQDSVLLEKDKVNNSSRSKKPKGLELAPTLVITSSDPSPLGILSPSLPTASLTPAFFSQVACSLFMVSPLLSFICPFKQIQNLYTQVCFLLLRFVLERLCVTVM
# Outline: as §1
# [16] = target: T10, ETV2 (Homo sapiens, UniProt O00321 1-342); conditions: protein: recombinant; tags: N-terminal GST; dsDNA, one strand shown
# T10 sequence: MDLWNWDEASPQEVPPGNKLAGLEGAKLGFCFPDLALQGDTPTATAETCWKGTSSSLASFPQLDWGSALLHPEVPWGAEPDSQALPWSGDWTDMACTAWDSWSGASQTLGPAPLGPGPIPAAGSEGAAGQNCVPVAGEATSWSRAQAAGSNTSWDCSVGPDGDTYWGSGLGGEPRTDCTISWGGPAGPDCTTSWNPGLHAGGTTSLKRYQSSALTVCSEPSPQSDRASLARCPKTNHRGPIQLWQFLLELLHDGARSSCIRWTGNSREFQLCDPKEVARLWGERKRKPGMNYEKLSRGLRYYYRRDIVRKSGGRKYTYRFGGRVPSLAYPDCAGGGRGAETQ
# Outline: as §1
# [17] = target: T11, ELF3 (Homo sapiens, UniProt P78545 1-371); conditions: protein: recombinant; tags: N-terminal GST; dsDNA, one strand shown
# T11 sequence: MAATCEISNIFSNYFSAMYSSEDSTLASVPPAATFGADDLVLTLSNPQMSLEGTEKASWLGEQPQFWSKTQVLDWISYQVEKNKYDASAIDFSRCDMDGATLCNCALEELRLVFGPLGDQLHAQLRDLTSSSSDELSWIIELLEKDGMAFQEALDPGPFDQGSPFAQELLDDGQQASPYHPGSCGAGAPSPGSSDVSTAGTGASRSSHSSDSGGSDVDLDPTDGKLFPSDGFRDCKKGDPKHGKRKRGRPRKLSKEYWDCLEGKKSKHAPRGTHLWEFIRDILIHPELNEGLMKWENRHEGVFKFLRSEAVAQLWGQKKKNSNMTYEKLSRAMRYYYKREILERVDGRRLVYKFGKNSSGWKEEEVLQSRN
# Outline: as §1
# [18] = target: CRX (Homo sapiens, UniProt O43186 1-299); conditions: protein: recombinant; tags: N-terminal GST; dsDNA, one strand shown
# Chain of CRX (O43186 whole entry): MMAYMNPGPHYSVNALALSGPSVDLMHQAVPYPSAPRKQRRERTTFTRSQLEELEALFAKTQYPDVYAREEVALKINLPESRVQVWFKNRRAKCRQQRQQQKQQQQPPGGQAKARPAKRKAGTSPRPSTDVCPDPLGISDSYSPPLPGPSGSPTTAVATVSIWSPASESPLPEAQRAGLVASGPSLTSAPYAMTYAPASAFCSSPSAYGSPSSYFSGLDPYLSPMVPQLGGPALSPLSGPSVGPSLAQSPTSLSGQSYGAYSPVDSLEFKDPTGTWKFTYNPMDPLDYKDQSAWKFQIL
# Outline: as §1
# [19] = target: ETV1 (Homo sapiens, UniProt P50549 1-477); conditions: protein: recombinant; tags: N-terminal GST; dsDNA, one strand shown
# Chain of ETV1 (P50549 whole entry): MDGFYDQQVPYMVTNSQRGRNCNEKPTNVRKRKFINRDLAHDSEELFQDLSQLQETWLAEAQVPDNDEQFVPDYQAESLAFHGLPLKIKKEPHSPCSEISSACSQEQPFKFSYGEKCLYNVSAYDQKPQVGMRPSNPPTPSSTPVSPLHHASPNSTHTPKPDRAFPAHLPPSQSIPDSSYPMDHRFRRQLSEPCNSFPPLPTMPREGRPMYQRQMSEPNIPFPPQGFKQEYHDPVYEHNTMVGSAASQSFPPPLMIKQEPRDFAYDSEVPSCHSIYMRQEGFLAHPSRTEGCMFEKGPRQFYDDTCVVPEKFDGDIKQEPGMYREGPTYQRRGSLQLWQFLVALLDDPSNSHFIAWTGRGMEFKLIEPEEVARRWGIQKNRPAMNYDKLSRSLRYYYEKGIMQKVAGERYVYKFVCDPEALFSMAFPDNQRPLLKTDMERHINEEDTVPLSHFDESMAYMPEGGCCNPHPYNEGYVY
# Outline: as §1
sequence,measurement,setting,value
ATCCTC,binding signal,[1],"1.48 fold enrichment (6-mer frequency, TF over GST control)"
same,binding signal,[2],"1.47 fold enrichment (6-mer frequency, TF over GST control)"
same,binding signal,[3],"1.55 fold enrichment (6-mer frequency, TF over GST control)"
same,binding signal,[4],"1.52 fold enrichment (6-mer frequency, TF over GST control)"
same,binding signal,[5],"1.48 fold enrichment (6-mer frequency, TF over GST control)"
same,binding signal,[6],"1.39 fold enrichment (6-mer frequency, TF over GST control)"
same,binding signal,[7],"1.51 fold enrichment (6-mer frequency, TF over GST control)"
same,binding signal,[8],"1.41 fold enrichment (6-mer frequency, TF over GST control)"
same,binding signal,[9],"1.36 fold enrichment (6-mer frequency, TF over GST control)"
same,binding signal,[10],"1.48 fold enrichment (6-mer frequency, TF over GST control)"
same,binding signal,[11],"1.46 fold enrichment (6-mer frequency, TF over GST control)"
same,binding signal,[12],"1.67 fold enrichment (6-mer frequency, TF over GST control)"
same,binding signal,[13],"1.31 fold enrichment (6-mer frequency, TF over GST control)"
same,binding signal,[14],"1.47 fold enrichment (6-mer frequency, TF over GST control)"
same,binding signal,[15],"1.39 fold enrichment (6-mer frequency, TF over GST control)"
same,binding signal,[16],"1.68 fold enrichment (6-mer frequency, TF over GST control)"
same,binding signal,[17],"1.42 fold enrichment (6-mer frequency, TF over GST control)"
same,binding signal,[18],"2.46 fold enrichment (6-mer frequency, TF over GST control)"
same,binding signal,[19],"1.55 fold enrichment (6-mer frequency, TF over GST control)"
